# From article PMC7862700, “An all-to-all approach to the identification of sequence-specific readers for epigenetic DNA modifications on cytosine”
# Assays:
# Assay in all cases: DAPPL (digital affinity profiling via proximity ligation, sequencing); 10 mM Tris-HCl pH 7.5, 50 mM NaCl, 1 mM DTT, 4% glycerol, room temperature, 30 min; GST-TFs on glutathione beads, 16-mer random dsDNA library, 0.1% formaldehyde crosslink after washing; high values mean tight binding
# [1] = target: T1, FLI1 (Homo sapiens, UniProt Q01543 1-452); conditions: protein: recombinant; tags: N-terminal GST; dsDNA, one strand shown
# T1 sequence: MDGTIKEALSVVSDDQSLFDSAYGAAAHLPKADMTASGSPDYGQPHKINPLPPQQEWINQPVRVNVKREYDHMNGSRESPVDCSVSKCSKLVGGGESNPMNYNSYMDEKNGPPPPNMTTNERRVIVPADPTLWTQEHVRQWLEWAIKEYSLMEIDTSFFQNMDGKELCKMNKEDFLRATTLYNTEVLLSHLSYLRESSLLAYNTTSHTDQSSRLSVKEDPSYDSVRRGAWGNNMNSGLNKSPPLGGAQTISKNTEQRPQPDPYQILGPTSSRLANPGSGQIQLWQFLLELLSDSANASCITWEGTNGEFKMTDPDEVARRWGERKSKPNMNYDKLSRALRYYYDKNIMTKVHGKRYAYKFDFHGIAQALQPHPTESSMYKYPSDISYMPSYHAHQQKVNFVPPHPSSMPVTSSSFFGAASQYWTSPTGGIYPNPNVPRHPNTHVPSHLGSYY
# How it was run: (§1)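 Binding signal is given per hexamer as its read frequency for a factor divided by its frequency in the tag-only sample. GST-fused human transcription factors were expressed in yeast, captured on glutathione beads, barcoded with DNA and pooled with that sample, then incubated with 200 nmole of a 16-mer random double-stranded DNA library in Tris/NaCl/DTT/glycerol buffer for 30 min at room temperature. The pools were then washed, crosslinked, proximity-ligated, amplified by PCR and sequenced on an Illumina NextSeq500.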
# [2] = target: T2, ELK1 (Homo sapiens, UniProt P19419 1-428); conditions: protein: recombinant; tags: N-terminal GST; dsDNA, one strand shown
# T2 sequence: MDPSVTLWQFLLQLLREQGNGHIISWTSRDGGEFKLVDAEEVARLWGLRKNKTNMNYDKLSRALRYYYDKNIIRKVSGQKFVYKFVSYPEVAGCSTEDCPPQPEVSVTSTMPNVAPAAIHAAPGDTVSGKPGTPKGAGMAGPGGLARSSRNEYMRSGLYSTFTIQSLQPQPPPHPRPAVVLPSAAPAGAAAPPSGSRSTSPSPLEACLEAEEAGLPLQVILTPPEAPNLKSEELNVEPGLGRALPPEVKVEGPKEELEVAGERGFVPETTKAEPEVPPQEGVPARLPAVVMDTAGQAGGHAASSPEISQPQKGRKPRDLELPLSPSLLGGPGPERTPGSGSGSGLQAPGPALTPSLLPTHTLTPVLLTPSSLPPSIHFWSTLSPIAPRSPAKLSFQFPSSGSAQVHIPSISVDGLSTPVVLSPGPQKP
# How it was run: as §1
# [3] = target: T3, GABPA (Homo sapiens, UniProt Q06546 1-454); conditions: protein: recombinant; tags: N-terminal GST; dsDNA, one strand shown
# T3 sequence: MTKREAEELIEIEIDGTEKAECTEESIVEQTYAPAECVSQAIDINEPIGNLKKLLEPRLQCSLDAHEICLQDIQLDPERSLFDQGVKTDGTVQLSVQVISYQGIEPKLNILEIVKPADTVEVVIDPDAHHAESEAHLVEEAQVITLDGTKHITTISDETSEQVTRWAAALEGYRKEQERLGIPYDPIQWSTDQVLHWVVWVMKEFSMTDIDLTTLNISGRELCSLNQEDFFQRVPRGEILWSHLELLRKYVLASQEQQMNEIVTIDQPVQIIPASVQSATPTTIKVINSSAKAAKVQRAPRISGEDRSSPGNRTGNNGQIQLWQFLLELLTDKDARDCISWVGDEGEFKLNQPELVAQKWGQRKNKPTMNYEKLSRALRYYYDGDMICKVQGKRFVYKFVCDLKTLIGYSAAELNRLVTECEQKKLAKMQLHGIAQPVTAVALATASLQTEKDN
# How it was run: as §1
# [4] = target: T4, ERG (Homo sapiens, UniProt P11308 1-479); conditions: protein: recombinant; tags: N-terminal GST; dsDNA, one strand shown
# T4 sequence: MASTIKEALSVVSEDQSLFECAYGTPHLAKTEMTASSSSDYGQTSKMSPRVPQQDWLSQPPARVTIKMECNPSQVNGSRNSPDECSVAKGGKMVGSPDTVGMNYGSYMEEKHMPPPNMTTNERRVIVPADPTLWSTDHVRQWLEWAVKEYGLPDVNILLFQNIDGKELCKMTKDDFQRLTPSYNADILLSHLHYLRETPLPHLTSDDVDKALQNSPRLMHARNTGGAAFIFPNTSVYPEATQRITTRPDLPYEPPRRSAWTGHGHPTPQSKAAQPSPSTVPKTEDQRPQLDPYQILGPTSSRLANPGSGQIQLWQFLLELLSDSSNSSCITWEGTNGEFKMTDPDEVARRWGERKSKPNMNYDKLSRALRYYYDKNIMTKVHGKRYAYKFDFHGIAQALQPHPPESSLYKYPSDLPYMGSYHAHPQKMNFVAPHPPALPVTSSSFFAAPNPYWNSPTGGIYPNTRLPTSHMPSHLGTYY
# How it was run: as §1
# [5] = target: ELF1 (Homo sapiens, UniProt P32519 1-619); conditions: protein: recombinant; tags: N-terminal GST; dsDNA, one strand shown
# How it was run: as §1
# [6] = target: T5, EHF (Homo sapiens, UniProt Q9NZC4 1-300); conditions: protein: recombinant; tags: N-terminal GST; dsDNA, one strand shown
# T5 sequence: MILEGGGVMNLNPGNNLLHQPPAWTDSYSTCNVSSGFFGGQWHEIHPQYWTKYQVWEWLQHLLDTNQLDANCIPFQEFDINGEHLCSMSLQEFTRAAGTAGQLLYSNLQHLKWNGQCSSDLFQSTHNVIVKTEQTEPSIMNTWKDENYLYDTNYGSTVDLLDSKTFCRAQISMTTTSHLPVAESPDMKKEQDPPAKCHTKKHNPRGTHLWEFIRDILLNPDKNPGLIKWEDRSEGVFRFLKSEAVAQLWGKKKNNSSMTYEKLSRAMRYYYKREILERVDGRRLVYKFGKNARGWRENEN
# How it was run: as §1
# [7] = target: SPI1 (Homo sapiens, UniProt P17947 1-270); conditions: protein: recombinant; tags: N-terminal GST; dsDNA, one strand shown
# How it was run: as §1
# [8] = target: SPIB (Homo sapiens, UniProt Q01892 1-262); conditions: protein: recombinant; tags: N-terminal GST; dsDNA, one strand shown
# How it was run: as §1
# [9] = target: T6, ELK3 (Homo sapiens, UniProt P41970 1-407); conditions: protein: recombinant; tags: N-terminal GST; dsDNA, one strand shown
# T6 sequence: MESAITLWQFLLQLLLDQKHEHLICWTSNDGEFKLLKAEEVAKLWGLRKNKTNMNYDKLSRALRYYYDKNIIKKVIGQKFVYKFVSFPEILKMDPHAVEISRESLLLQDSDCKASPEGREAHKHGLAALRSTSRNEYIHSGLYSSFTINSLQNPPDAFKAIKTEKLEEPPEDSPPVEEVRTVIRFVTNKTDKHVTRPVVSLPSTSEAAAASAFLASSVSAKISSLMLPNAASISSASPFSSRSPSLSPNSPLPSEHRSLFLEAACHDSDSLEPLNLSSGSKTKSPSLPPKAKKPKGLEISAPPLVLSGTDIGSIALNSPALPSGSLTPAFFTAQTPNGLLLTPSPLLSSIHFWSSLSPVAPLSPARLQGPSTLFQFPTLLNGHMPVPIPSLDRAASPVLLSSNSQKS
# How it was run: as §1
# [10] = target: T7, FEV (Homo sapiens, UniProt Q99581 1-238); conditions: protein: recombinant; tags: N-terminal GST; dsDNA, one strand shown
# T7 sequence: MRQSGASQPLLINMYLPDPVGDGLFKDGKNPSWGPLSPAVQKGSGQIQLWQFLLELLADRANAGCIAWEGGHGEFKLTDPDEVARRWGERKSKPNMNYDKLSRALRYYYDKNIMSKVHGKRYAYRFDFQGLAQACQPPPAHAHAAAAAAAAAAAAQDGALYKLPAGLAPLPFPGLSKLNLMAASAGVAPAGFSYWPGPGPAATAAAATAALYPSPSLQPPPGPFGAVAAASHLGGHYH
# How it was run: as §1
# [11] = target: ETV5 (Homo sapiens, UniProt P41161 1-510); conditions: protein: recombinant; tags: N-terminal GST; dsDNA, one strand shown
# How it was run: as §1
# [12] = target: HSF1 (Homo sapiens, UniProt Q00613 1-529); conditions: protein: recombinant; tags: N-terminal GST; chain copies: 3; dsDNA, one strand shown
# How it was run: as §1
# [13] = target: T8, SPIC (Homo sapiens, UniProt Q8N5J4 1-248); conditions: protein: recombinant; tags: N-terminal GST; dsDNA, one strand shown
# T8 sequence: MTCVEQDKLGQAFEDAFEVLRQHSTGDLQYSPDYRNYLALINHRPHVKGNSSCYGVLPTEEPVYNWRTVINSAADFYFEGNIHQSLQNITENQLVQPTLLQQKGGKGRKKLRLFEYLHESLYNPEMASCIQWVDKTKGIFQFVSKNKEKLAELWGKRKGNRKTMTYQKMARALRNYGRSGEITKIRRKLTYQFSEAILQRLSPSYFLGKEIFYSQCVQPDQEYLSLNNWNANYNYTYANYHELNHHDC
# How it was run: as §1
# [14] = target: T9, ELK4 (Homo sapiens, UniProt P28324-2 1-405); conditions: protein: recombinant; tags: N-terminal GST; dsDNA, one strand shown
# T9 sequence: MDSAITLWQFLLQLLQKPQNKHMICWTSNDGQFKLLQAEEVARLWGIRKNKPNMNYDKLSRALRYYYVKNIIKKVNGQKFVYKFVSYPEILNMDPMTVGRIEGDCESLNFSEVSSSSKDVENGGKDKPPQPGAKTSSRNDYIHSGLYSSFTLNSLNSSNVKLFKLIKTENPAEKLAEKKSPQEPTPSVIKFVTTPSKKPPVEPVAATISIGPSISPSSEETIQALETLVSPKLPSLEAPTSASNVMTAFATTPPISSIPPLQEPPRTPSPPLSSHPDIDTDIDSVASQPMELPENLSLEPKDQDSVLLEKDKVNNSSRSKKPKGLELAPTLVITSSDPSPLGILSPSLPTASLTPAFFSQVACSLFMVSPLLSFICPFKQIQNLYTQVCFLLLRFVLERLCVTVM
# How it was run: as §1
# [15] = target: T10, ETV2 (Homo sapiens, UniProt O00321 1-342); conditions: protein: recombinant; tags: N-terminal GST; dsDNA, one strand shown
# T10 sequence: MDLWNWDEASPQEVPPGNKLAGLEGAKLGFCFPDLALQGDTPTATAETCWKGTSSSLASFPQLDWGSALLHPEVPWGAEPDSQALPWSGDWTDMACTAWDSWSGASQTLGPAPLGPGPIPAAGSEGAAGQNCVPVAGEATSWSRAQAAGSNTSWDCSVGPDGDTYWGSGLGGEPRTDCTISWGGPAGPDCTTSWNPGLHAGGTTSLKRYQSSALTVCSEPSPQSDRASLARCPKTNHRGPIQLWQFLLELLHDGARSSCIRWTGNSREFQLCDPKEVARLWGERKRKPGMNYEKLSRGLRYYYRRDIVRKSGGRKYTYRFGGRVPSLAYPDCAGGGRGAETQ
# How it was run: as §1
# [16] = target: T11, ELF3 (Homo sapiens, UniProt P78545 1-371); conditions: protein: recombinant; tags: N-terminal GST; dsDNA, one strand shown
# T11 sequence: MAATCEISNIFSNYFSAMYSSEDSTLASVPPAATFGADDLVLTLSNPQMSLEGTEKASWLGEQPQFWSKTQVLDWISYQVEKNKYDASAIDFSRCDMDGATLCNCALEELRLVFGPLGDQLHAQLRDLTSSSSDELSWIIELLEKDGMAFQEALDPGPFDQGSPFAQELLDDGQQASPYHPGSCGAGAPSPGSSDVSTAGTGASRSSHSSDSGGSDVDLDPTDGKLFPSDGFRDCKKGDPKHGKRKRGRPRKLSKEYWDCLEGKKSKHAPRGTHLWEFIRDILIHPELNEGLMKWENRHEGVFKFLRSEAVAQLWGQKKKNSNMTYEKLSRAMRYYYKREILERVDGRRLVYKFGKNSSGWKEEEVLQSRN
# How it was run: as §1
# [17] = target: CRX (Homo sapiens, UniProt O43186 1-299); conditions: protein: recombinant; tags: N-terminal GST; dsDNA, one strand shown
# How it was run: as §1
# [18] = target: ETV1 (Homo sapiens, UniProt P50549 1-477); conditions: protein: recombinant; tags: N-terminal GST; dsDNA, one strand shown
# How it was run: as §1
# SPIB, sequence (Q01892 whole entry): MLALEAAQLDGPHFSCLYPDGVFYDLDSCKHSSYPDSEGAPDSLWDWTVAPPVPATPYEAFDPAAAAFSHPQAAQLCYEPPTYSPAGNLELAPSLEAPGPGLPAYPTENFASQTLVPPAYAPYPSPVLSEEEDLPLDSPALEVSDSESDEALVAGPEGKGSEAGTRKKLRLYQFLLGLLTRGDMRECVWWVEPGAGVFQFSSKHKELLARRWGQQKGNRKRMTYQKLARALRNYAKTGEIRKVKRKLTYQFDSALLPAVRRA
# ETV5, sequence (P41161 whole entry): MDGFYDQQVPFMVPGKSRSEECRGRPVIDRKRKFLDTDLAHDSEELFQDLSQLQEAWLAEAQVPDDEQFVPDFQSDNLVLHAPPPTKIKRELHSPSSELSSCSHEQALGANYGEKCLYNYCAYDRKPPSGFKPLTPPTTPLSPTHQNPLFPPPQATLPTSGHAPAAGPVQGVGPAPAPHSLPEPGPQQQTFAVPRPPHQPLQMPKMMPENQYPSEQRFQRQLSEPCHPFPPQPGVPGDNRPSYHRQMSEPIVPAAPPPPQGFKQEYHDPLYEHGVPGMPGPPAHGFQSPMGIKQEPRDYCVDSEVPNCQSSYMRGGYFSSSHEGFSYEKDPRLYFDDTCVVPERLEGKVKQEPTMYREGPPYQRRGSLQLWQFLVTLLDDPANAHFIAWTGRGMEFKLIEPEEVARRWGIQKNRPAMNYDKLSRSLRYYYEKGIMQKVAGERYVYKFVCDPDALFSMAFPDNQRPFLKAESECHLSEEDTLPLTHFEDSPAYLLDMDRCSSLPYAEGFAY
# ELF1, sequence (P32519 whole entry): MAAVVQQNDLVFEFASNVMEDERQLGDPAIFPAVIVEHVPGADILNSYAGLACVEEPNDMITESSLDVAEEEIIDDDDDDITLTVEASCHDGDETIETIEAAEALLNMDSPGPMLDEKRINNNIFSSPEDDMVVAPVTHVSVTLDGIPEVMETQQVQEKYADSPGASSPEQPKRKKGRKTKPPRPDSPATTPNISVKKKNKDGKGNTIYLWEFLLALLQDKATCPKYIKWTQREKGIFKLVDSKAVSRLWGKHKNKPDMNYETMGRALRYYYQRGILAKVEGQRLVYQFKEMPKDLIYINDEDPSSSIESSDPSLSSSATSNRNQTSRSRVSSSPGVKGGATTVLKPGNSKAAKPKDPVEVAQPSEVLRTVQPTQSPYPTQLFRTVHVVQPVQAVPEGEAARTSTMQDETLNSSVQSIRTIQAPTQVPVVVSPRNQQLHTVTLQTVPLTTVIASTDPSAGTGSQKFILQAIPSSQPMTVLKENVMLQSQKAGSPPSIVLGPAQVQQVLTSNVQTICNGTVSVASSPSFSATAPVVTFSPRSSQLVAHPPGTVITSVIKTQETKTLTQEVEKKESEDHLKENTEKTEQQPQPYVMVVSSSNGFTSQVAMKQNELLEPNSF
# CRX, sequence (O43186 whole entry): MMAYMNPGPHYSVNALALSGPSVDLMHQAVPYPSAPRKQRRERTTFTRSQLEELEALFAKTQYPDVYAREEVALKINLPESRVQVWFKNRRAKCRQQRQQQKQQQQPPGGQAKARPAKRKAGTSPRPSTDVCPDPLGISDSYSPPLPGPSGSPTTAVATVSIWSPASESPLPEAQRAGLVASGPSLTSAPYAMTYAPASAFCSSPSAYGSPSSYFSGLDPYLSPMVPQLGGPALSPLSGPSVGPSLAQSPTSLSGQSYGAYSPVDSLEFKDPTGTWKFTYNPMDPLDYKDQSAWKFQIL
# HSF1, sequence (Q00613 whole entry): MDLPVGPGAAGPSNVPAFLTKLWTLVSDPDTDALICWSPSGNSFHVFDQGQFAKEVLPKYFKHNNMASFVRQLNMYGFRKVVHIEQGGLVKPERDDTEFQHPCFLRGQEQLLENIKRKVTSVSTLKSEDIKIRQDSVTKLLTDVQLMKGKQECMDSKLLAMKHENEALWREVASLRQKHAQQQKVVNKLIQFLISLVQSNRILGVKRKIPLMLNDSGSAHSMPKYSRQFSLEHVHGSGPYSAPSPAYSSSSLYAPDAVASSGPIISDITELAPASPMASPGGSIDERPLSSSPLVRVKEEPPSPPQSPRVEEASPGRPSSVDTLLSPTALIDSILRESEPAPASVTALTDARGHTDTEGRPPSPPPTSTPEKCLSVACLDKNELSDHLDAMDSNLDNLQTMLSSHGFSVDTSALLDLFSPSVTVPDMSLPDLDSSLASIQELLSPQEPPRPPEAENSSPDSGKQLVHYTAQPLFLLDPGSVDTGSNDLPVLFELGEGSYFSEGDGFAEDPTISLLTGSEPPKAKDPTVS
# ETV1, sequence (P50549 whole entry): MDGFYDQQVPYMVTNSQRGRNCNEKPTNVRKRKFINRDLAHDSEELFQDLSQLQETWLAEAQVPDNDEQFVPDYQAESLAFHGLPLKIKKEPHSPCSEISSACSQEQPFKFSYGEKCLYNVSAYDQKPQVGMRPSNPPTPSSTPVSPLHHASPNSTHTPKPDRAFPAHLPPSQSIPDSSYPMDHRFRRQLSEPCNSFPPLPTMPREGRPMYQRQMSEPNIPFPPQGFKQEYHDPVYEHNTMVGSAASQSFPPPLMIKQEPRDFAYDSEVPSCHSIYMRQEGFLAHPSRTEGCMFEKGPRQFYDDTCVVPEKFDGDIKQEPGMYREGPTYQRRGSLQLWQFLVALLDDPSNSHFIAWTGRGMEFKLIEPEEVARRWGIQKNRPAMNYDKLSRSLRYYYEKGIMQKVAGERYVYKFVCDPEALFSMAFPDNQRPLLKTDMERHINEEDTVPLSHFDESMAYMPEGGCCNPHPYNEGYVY
sequence,measurement,setting,value
TCAAAT,binding signal,[1],"1.04 fold enrichment (6-mer frequency, TF over GST control)"
same,binding signal,[2],"1.05 fold enrichment (6-mer frequency, TF over GST control)"
same,binding signal,[3],"1.14 fold enrichment (6-mer frequency, TF over GST control)"
same,binding signal,[4],"1.06 fold enrichment (6-mer frequency, TF over GST control)"
same,binding signal,[5],"1.15 fold enrichment (6-mer frequency, TF over GST control)"
same,binding signal,[6],"1.07 fold enrichment (6-mer frequency, TF over GST control)"
same,binding signal,[7],"1.11 fold enrichment (6-mer frequency, TF over GST control)"
same,binding signal,[8],"1.05 fold enrichment (6-mer frequency, TF over GST control)"
same,binding signal,[9],"1.03 fold enrichment (6-mer frequency, TF over GST control)"
same,binding signal,[10],"1.1 fold enrichment (6-mer frequency, TF over GST control)"
same,binding signal,[11],"1.09 fold enrichment (6-mer frequency, TF over GST control)"
same,binding signal,[12],"1.15 fold enrichment (6-mer frequency, TF over GST control)"
same,binding signal,[13],"1.12 fold enrichment (6-mer frequency, TF over GST control)"
same,binding signal,[14],"1.04 fold enrichment (6-mer frequency, TF over GST control)"
same,binding signal,[15],"1.1 fold enrichment (6-mer frequency, TF over GST control)"
same,binding signal,[16],"1.15 fold enrichment (6-mer frequency, TF over GST control)"
same,binding signal,[17],"1.32 fold enrichment (6-mer frequency, TF over GST control)"
same,binding signal,[18],"1.13 fold enrichment (6-mer frequency, TF over GST control)"
